Among the data in PubChem BioAssay (Tox21) are Potency, outcome and activity change, positive = activation values, retold here.

A number with no mark means an inactive call. Records with an inconclusive call do not appear. Active and inactive are the calls of the source. Unless noted, calls follow the shape of the dose curve; as a rule, active = well fitted curve in the direction sought with a large enough effect in the repeat runs; inconclusive = weak or mixed curves; inactive = no such curve, though single readings can be large; an effect the other way counts as inactive or inconclusive.

Assay [1] is described as follows: qHTS assay to identify small molecule agonists of the hypoxia (HIF-1) signaling pathway - cell viability counter screen (AID 1224844; calls by dose curve; also: nearly all actives have a fitted effect of over 50% in size; also: potency is read from the fitted curve at half-maximal effect). The procedure, abridged:
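Cytotoxicity measured by CellTiter-Glo ATP luminescence in the wells also read for beta-lactamase signal. Cells were HRE-bla ME-180 (2,000/well, 0.5% dialyzed FBS), exposed to compounds for 17 h at 37C.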
(qHTS replaces the single test concentration by a dilution series.)

Assay [2] is described as follows: qHTS assay to identify small molecule agonists of H2AX (AID 1224845; active = well fitted activation curve with a large enough effect in the signal ratio in the repeat runs, not every such curve was filed as active; the % refers to the signal ratio). The method, boiled down:
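Wild-type CHO-K1 cells plated overnight, then exposed 3 hr at 37C to compounds at 15 concentrations (0.76% DMSO). Lysed, then HTRF anti-pH2AX(S139)-cryptate/anti-H2AX-d2 detection after 24 hr at room temperature; emissions 665 and 620 nm.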

Assay [3] is described as follows: qHTS assay to identify small molecule agonists of the hypoxia (HIF-1) signaling pathway (AID 1224846; active = well fitted activation curve with a large enough effect in the signal ratio in the repeat runs, not every such curve was filed as active; the % refers to the signal ratio). The method, boiled down:
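Compounds added to ME-180 cells carrying hypoxia-response-element beta-lactamase reporter (0.5% dialyzed FBS, 5 h preplating), 17 h at 37C; agonist activity detected by CCF4-AM B/G FRET read-out.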

Assay [4] is described as follows: qHTS assay to identify small molecule agonists of H2AX - cell viability counter screen (AID 1224847; calls by dose curve; also: nearly all actives have a fitted effect of over 30% in size; also: potency is read from the fitted curve at half-maximal effect). The procedure, abridged: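 We seed wild-type CHO-K1 cells overnight, treat them for 3 hr at 37C with compounds in 15-concentration series, and quantify remaining viability by CellTiter-Glo luminescence.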
Assay [5] in a line: qHTS RealTime-Glo MT Cell Viability Assay in HepG2 cells - 24 hour (AID 1224867). Also: nearly all actives have a fitted effect of over 50% in size. Also: potency is read from the fitted curve at half-maximal effect. The procedure, abridged: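 Viability was tracked continuously by NanoLuc luminescence from prosubstrate reduced by living HepG2 cells, at successive time points over 40 h of compound exposure. Cells with reagent were preincubated 5 h at 37 °C before compound addition.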
Assay [6] in a line: qHTS RealTime-Glo MT Cell Viability Assay in HEK293 cells - 32 hour (AID 1224868). Also: nearly all actives have a fitted effect of over 50% in size. Also: potency is read from the fitted curve at half-maximal effect. The procedure, abridged: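 Viability tracked continuously by luminescence as live cells reduce a prosubstrate for NanoLuc; HEK293 cells preincubated 5 h, compound-treated at 37 C, and read at 0, 8, 16, 24, 32 and 40 h.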
Assay [7] can be described thus: A CellTox Green Cytotoxicity Assay to monitor cytotoxicity in HEK293 cells - 0 hour (AID 1224869). Also: nearly all actives have a fitted effect of over 50% in size. The procedure, abridged:
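Fluorescence from a DNA-binding dye excluded by viable cells was measured repeatedly in the same HEK293 wells (600 cells/well) during continuous compound exposure at 37 C. Each assay gives one read point: 0, 8, 16, 24, 32 or 40 h.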

Assay [8] is described as follows: qHTS assay to identify small molecule antagonists of the estrogen related receptor (ERR) signaling pathway from Tox21 library (AID 1224848). Also: nearly all actives have a fitted effect of over 50% in size. Also: potency is read from the fitted curve at half-maximal effect. The method, boiled down:
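Tox21 10K compounds in DMSO tested for ERR pathway antagonism in NTP's ERR cell line; 18 h, 37 C exposure; ONE-Glo luminescence.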

The nature of assay [9]: qHTS assay to identify small molecule agonists of the estrogen related receptor (ERR) signaling pathway from Tox21 library (AID 1224849; calls by dose curve; also: nearly all actives have a fitted effect of over 15% in size). To be noted: ERR reporter cell line, ONE-Glo luciferase, 18 h; at 92.4 µM (top of the series) unless noted. The procedure, abridged:
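Luminescent agonist read-out (One-Glo, 30-minute room-temperature incubation) following 18-hour compound treatment at 37 C of the ERR cell line, which had been plated 6 hours before dosing.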

Assay [10] deals with Thyrotropin receptor (Homo sapiens) (UniProt P16473). Briefly: qHTS assay to identify small molecule agonists of the thyroid stimulating hormone receptor (TSHR) signaling pathway (AID 1224843; calls by dose curve; also: nearly all actives have a fitted effect of over 45% in size). The procedure, abridged: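 Using 15 concentrations per compound in triplicate, cAMP production was monitored in TSHR-HEK293 cells after 30 min compound incubation at RT; HTRF reagents followed, with fluorescence intensity recorded after 1 h.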
Sequence of Thyrotropin receptor (Homo sapiens) (P16473 whole entry, looked up): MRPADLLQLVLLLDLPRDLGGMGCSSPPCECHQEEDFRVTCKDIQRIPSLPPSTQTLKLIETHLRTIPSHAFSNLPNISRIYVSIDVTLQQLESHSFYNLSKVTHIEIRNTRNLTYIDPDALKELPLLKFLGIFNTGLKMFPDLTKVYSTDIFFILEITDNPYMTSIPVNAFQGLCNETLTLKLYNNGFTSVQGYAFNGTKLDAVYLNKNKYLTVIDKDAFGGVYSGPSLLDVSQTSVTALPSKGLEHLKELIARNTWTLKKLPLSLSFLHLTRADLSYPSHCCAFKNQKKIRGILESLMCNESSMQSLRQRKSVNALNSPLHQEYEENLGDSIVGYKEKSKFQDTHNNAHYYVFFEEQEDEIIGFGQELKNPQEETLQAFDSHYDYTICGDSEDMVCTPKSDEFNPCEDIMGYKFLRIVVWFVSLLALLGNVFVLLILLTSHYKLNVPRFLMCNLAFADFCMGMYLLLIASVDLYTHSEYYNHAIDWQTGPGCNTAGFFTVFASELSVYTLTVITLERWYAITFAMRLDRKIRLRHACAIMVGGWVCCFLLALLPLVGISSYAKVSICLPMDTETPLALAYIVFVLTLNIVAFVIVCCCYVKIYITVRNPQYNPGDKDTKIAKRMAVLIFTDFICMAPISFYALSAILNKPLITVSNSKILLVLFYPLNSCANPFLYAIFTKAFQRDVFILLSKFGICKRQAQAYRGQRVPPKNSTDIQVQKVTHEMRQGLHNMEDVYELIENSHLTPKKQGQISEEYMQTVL
% is scaled to controls: 0 for no effect and ±100 for the full control effect.

Turning to `O=C1CCCCCCCCCCOCCCCO1`, the Potency result in [1], in [2], in assay [4], in [5], in [6] and in assay [7] was “inactive” in each case. For the same compound, in assay [3], the compound was classed as inactive.

For the compound `C[C@H]1c2cccc(O)c2C(O)=C2C(=O)[C@]3(O)C(O)=C(C(N)=O)C(=O)[C@@H](N(C)C)[C@@H]3[C@@H](O)[C@@H]21`, the Potency entry in assay [1], in [2], in [4], in assay [5], in assay [6] and in [7] was “inactive” in each case. In addition, in assay [3], the result was inactive. Further, in [8], the Potency was 18.8 µM (active). Besides, in assay [9], the activity change, positive = activation is -33.4% [at 42.5 µM].

Take `C=CC(=O)OCC1CC2CC1C1CCC(COC(=O)C=C)C21` (stereo not given): the Potency result in assay [10] and in assay [7] was “inactive” each time.

On to `CCCCN(CCCC)C(C(N)=O)c1ccc(OC)cc1` (stereo not given), for which the Potency result in assay [1], in assay [2], in assay [4], in assay [5] and in assay [7] was “inactive” throughout. The compound was called inactive in assay [3].

`CC[N+](CC)(CCNC(=O)C(=O)NCC[N+](CC)(CC)Cc1ccccc1Cl)Cc1ccccc1Cl`: the Potency result in assay [1], in [2], in assay [4], in assay [8], in [5] and in [6] was “inactive” throughout. Moreover, the Potency entry in assay [7] is “inactive”. Further, the result in [3] was inactive. The activity change, positive = activation in assay [9] was 8.73% [at 42.5 µM].

For `C[C@@H]1CN(CCCn2c3ccccc3c3ccccc32)C[C@H](C)N1`, the results for the Potency in assay [1], in assay [5] and in assay [6] were 21.3 µM (active), 23.9 µM (active) and 26.8 µM (active), respectively. In addition, the Potency entry in assay [2] is “inactive”. The outcome in assay [3] was inactive. For the same compound, in assay [9], the activity change, positive = activation is -72.9% [at 42.5 µM].

Turning to `CCOC(=O)c1ccccc1C(=C1C=C(Br)C(=O)C(Br)=C1)c1cc(Br)c(O)c(Br)c1`, the Potency entry in assay [10], in assay [4], in assay [5] and in [7] was “inactive” in each case. The Potency in [8] is 45.7 µM (active). The activity change, positive = activation in assay [9] is -32.1% [at 42.5 µM].

Take `C/C=C/C=C/C=O`: the Potency in assay [1] is 48.6 µM (active). Besides, the Potency result in assay [2], in [4], in assay [5] and in assay [7] was “inactive” throughout. The compound was called inactive in [3]. Also, in [9], the activity change, positive = activation is 4.86%.

Consider `CC1(C)[C@H](C(=O)O)N2C(=O)C[C@H]2S1(=O)=O`, for which the Potency entry in [1], in assay [2], in assay [4], in assay [8], in [5] and in assay [6] was “inactive” each time. Further, in assay [7], the Potency entry is “inactive”. Moreover, the outcome in assay [3] was inactive. In addition, in assay [9], the activity change, positive = activation was 5.98% [at 42.5 µM].

For the compound `O=c1cc(-c2ccccc2)oc2ccc3ccccc3c12`, the values for the Potency in assay [1] and in assay [4] were 24.5 µM (active) and 25.3 µM (active), respectively. Also, the compound was classed as inactive in assay [3]. The Potency entry in [8], in assay [5], in [6] and in [7] was “inactive” throughout. For the same compound, the activity change, positive = activation in assay [9] was -35% (active).

As to `COc1ncnc(NS(=O)(=O)c2ccc(N)cc2)c1OC`, the Potency entry in assay [1], in assay [2], in [5], in [6] and in assay [7] was “inactive” throughout. Moreover, the activity change, positive = activation in assay [9] is 1.61% [at 42.5 µM].

Take `CC(=O)NC1(c2cccc(F)c2)CCN(CC[C@@]2(c3ccc(Cl)c(Cl)c3)CN(c3ccccc3)C(=O)CO2)CC1`: the Potency entry in [10] and in assay [7] was “inactive” throughout. Moreover, the outcome in assay [3] was inactive. The Potency is 43.8 µM (active) in assay [5] and 17.4 µM (active) in assay [6].

For the compound `CN1C(=O)N(c2ccccc2Br)Cc2cnc(Nc3ccc4c(c3)OCC(CO)O4)nc21` (stereo not given), the Potency result in [1], in [2] and in assay [7] was “inactive” throughout. The Potency is 31.8 µM (active) in assay [4] and 6.16 µM (active) in assay [6]. Moreover, in [9], the activity change, positive = activation was -69.6%.

In the case of `Oc1c(I)cc(I)c2cccnc12`, the Potency entry in assay [10], in [4], in [5] and in [7] was “inactive” throughout. The activity change, positive = activation in assay [9] was -8.8% [at 42.5 µM].

`CN1C(=O)OC(C)(C)C1=O`: the Potency entry in assay [1], in assay [2], in assay [4], in [8], in assay [5] and in assay [6] was “inactive” in each case. In addition, the Potency entry in assay [7] was “inactive”. In addition, the activity change, positive = activation in assay [9] is 4.82%.

`CN1C(C(=O)Nc2ccccn2)=C(O)c2sccc2S1(=O)=O`: the Potency result in assay [1], in [2], in [5], in [6] and in assay [7] was “inactive” throughout. The result in assay [3] was inactive.

Take `CCCCCC[C@@H](O)C/C=C\CCCCCCCC(=O)OCC(O)CO` (stereo not given in full): the Potency result in assay [1], in assay [2], in assay [4], in [5], in assay [6] and in assay [7] was “inactive” each time. Further, in assay [3], the result was inactive. The activity change, positive = activation in assay [9] is -2.03%.

As to `Nc1nnc(-c2ccc([N+](=O)[O-])o2)o1`, the Potency entry in assay [1], in assay [4], in [6] and in assay [7] was “inactive” throughout. The call in assay [3] was inactive.

For the compound `CC(=O)Nc1cc(S(=O)(=O)O)cc2cc(S(=O)(=O)O)c(N=Nc3ccccc3)c(O)c12`, the Potency result in assay [1], in assay [5], in [6] and in assay [7] was “inactive” each time. The call in assay [3] was inactive. For the same compound, the Potency in assay [4] was 50.5 µM (active). Moreover, in assay [9], the activity change, positive = activation is -5.56%.

Turning to `CC1=C(CC=O)C(C)(C)CCC1`, the Potency result in assay [2], in assay [5], in [6] and in assay [7] was “inactive” throughout. For the same compound, the outcome in assay [3] was inactive.

With `Brc1cc2ccccc2c2ccccc12`, the Potency in assay [1] is 44 µM (active). The activity change, positive = activation in [9] is -24%. The Potency entry in assay [5] and in assay [7] was “inactive” in each case.

Turning to `CC(=O)N/N=C/c1ccc([N+](=O)[O-])o1`, the compound was called inactive in [3]. The Potency entry in assay [8], in assay [5], in assay [6] and in assay [7] was “inactive” in each case. In [9], the activity change, positive = activation is -10.2% [at 42.5 µM].
